Laboratory results: PubChem BioAssay (Tox21)
Results filed as inconclusive are left out. The source made the active and inactive calls. Unless noted, calls come from the whole dose curve.

Key:
[1] = qHTS assay to identify small molecule agonists of the vitamin D receptor (VDR) signaling pathway - cell viability counter screen (AID 743224; active = well fitted curve in the direction sought with a large enough effect in the repeat runs; an effect the other way counts as inactive or inconclusive; note: series mostly up to about 63 µM; % is set by controls: 0 for no effect and ±100 for the full control effect; nearly all actives have a fitted effect of over 50% in size)
Summary of the method: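 Cells: VDR-bla, 2,000/well, settled 4 h. Treatment: compounds in DMSO, 16 h, 37C/5% CO2. Readout: CellTiter-Glo luminescence after 30 min RT.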

[2] = qHTS assay to identify small molecule antagonists of the vitamin D receptor (VDR) signaling pathway - cell viability counter screen (AID 743225; active = well fitted curve in the direction sought with a large enough effect in the repeat runs; an effect the other way counts as inactive or inconclusive; note: % is set by controls: 0 for no effect and ±100 for the full control effect; nearly all actives have a fitted effect of over 50% in size)
Summary of the method: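 VDR-bla HEK 293T cells, 4 h pre-incubation at 37C, then compound plus 1-alpha,25-dihydroxyvitamin D3 (3 nM final) for 16 h. After the beta-lactamase FRET read, CellTiter-Glo was added to the same wells; luminescence after 30 min at room temperature.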

[3] = qHTS assay to identify small molecule agonists of the NFkB signaling pathway (AID 1159509; active = well fitted curve in the direction sought with a large enough effect in the signal ratio in the repeat runs, not every such curve was filed as active; the % refers to the signal ratio; note: series mostly up to about 61 µM; % is set by controls: 0 for no effect and ±100 for the full control effect)
Summary of the method: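 Beta-lactamase reporter assay run in quantitative high-throughput format on an NF-kB-responsive ME-180 line, with 5 hr compound treatment and a FRET-based blue/green fluorescence readout.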

[4] = qHTS assay to identify small molecule agonists of the NFkB signaling pathway - cell viability counter screen (AID 1159515); note: series mostly up to about 61 µM; % is set by controls: 0 for no effect and ±100 for the full control effect; nearly all actives have a fitted effect of over 55% in size
Summary of the method: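 Cells are seeded (2,000 NFkB-bla ME-180 per well), rested overnight, and dosed with DMSO-dissolved compounds for 5 hr at 37 C. Viability is then read by CellTiter-Glo luminescence after 30 min at room temperature.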

[5] = qHTS assay to identify small molecule agonists of the endoplasmic reticulum stress response signaling pathway (AID 1159516; active = well fitted activation curve with a large enough effect in the signal ratio in the repeat runs, not every such curve was filed as active; the % refers to the signal ratio; note: % is set by controls: 0 for no effect and ±100 for the full control effect)
Summary of the method: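 Cells are seeded at 1,500 per well and incubated overnight. Compounds in DMSO are added for 5 hr at 37 C, then beta-lactamase FRET substrate for 2 hr at room temperature, and fluorescence at 460 and 530 nm is measured.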

[6] = qHTS assay to identify small molecule agonists of the endoplasmic reticulum stress response signaling pathway - cell viability counter screen (AID 1159517);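 note: HeLa cells carrying an ER stress response element beta-lactamase reporter; series mostly up to about 61 µM; % is set by controls: 0 for no effect and ±100 for the full control effect; nearly all actives have a fitted effect of over 50% in size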
Summary of the method: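 Cytotoxicity of test compounds toward ESRE-bla HeLa cells was assessed after 5 hr exposure. The luminescent CellTiter-Glo signal was measured 30 min after reagent addition.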

[7] = qHTS assay to identify small molecule antagonists of the retinoid-related orphan receptor gamma (ROR-gamma) signaling pathway - cell viability counter screen (AID 1159520; active = well fitted curve in the direction sought with a large enough effect in the repeat runs; an effect the other way counts as inactive or inconclusive; note: % is set by controls: 0 for no effect and ±100 for the full control effect; nearly all actives have a fitted effect of over 50% in size)
Summary of the method: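 Tet-on ROR gamma CHO cells (1,000/well) were plated 4 hr, given compounds in DMSO for 2 hr at 37 C, then induced with 1 uM final doxycycline for 16 hr. Viability was read as ATP by CellTiter-Glo luminescence after 30 min.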

[8] = target: Nuclear receptor ROR-gamma (Homo sapiens) (UniProt P51449); experiment: qHTS assay to identify small molecule antagonists of the retinoid-related orphan receptor gamma (ROR-gamma) signaling pathway (AID 1159521; active = well fitted curve in the direction sought with a large enough effect in the repeat runs; an effect the other way counts as inactive or inconclusive)
Summary of the method: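 Tet-on RORγ CHO cells carrying a ROR response element–luciferase reporter were pretreated with compounds for 2 h, then induced with 1 uM (final) doxycycline hyclate for 16 h at 37 C. Antagonism was read as decreased ONE-Glo luminescence.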

[9] = qHTS assay to identify small molecule agonists of the AP-1 signaling pathway - cell viability counter screen (AID 1159525); note: nearly all actives have a fitted effect of over 55% in size
Summary of the method: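 Each titration point was normalised to DMSO and tetra n-octyl ammonium bromide controls. The read was Cell Titer Glo luminescence after 30 min at RT, following 5 h compound exposure of ME-180 AP-1-bla cells at 37 °C.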

[10] = qHTS assay to identify small molecule agonists of the AP-1 signaling pathway (AID 1159526); note: % is set by controls: 0 for no effect and ±100 for the full control effect

CCCOc1ccccc1-c1nc2n[nH]nc2c(=O)[nH]1
inactive: outcome [1] | outcome [2] | outcome [3] | outcome [4] | outcome [5] | outcome [6] | Potency [7] | Potency [8] | outcome [9] | Potency [10]

COc1ccc(N=[N+]([O-])c2ccc(OC)cc2)cc1
inactive: outcome [1] | outcome [2] | outcome [3] | outcome [4] | outcome [5] | outcome [6] | Potency [7] | Potency [8] | outcome [9] | Potency [10]

CC(C)COC(=O)C(C)C
inactive: outcome [1] | outcome [2] | outcome [3] | outcome [4] | outcome [5] | outcome [6] | Potency [7] | Potency [8] | outcome [9] | Potency [10]

NC(=S)Nc1cccc2ccccc12
inactive: activity change, negative = cytotoxicity [1] 6.68% [at 5.95 µM] | viability change, negative = cytotoxic [2] -0.0846% [at 6.95 µM] | activation [3] -0.909% [at 6.95 µM] | activity, negative = cytotoxic [4] -2.24% [at 6.95 µM] | activation [5] -3.75% [at 6.95 µM] | activity change, negative = cytotoxicity [6] 2.64% [at 6.95 µM] | activity, negative = cytotoxicity [7] 13.1% [at 8.39 µM] | activity change, negative = inhibition [8] 10.3% [at 8.39 µM] | viability change, negative = cytotoxic [9] -1.31% [at 6.97 µM] | activation [10] -4.57% [at 6.97 µM]

C[N+](C)(C)CC[N+]1(C)Cc2c(Cl)c(Cl)c(Cl)c(Cl)c2C1
inactive: outcome [1] | outcome [2] | outcome [3] | outcome [4] | outcome [5] | outcome [6] | Potency [7] | Potency [8] | outcome [9] | Potency [10]

CC(=O)O[C@H](CC(=O)[O-])C[N+](C)(C)C
inactive: outcome [1] | outcome [2] | outcome [3] | outcome [4] | outcome [5] | outcome [6] | Potency [7] | Potency [8] | outcome [9] | Potency [10]

CC(C)(C)CC(C)(C)N
inactive: outcome [1] | outcome [2] | outcome [3] | outcome [4] | outcome [5] | outcome [6] | Potency [7] | Potency [8] | outcome [9] | Potency [10]

Nc1nc2c(ncn2CCC(CO)CO)c(=O)[nH]1
inactive: outcome [1] | outcome [2] | outcome [3] | outcome [4] | outcome [5] | outcome [6] | Potency [7] | Potency [8] | outcome [9] | Potency [10]

O=C1OC(=O)c2cc([N+](=O)[O-])ccc21
inactive: outcome [1] | outcome [2] | outcome [3] | outcome [4] | outcome [5] | outcome [6] | Potency [7] | Potency [8] | outcome [9] | Potency [10]

O=C(O)/C=C/c1ccc(/C=C/C(=O)O)cc1
inactive: outcome [1] | outcome [2] | outcome [3] | outcome [4] | outcome [5] | outcome [6] | Potency [7] | Potency [8] | outcome [9] | Potency [10]

CC(C)(O)c1ccccc1
inactive: outcome [1] | outcome [2] | outcome [3] | outcome [4] | outcome [5] | outcome [6] | Potency [7] | Potency [8] | outcome [9] | Potency [10]

C=CCSCC1Nc2cc(Cl)c(S(N)(=O)=O)cc2S(=O)(=O)N1 (stereo not given)
inactive: outcome [1] | outcome [2] | outcome [3] | outcome [4] | outcome [5] | outcome [6] | Potency [7] | Potency [8] | outcome [9] | Potency [10]

C1COCCO1
inactive: outcome [1] | outcome [2] | outcome [3] | outcome [4] | outcome [5] | outcome [6] | Potency [7] | Potency [8] | outcome [9] | Potency [10]

CCO[Si](CCCN=C=O)(OCC)OCC
inactive: outcome [1] | outcome [2] | outcome [3] | outcome [4] | outcome [5] | outcome [6] | Potency [7] | Potency [8] | outcome [9] | Potency [10]

CC1=CCC2C(C1)C2(C)C (stereo not given)
inactive: outcome [1] | outcome [2] | outcome [3] | outcome [4] | outcome [5] | outcome [6] | Potency [7] | Potency [8] | outcome [9] | Potency [10]

C[C@H]1O[C@@H](n2cc(F)c(=O)[nH]c2=O)[C@H](O)[C@@H]1O
inactive: outcome [1] | outcome [2] | outcome [3] | outcome [4] | outcome [5] | outcome [6] | Potency [7] | Potency [8] | outcome [9] | Potency [10]

O=C(O)C1CCC1
inactive: outcome [1] | outcome [2] | outcome [3] | outcome [4] | outcome [5] | outcome [6] | Potency [7] | Potency [8] | outcome [9] | Potency [10]

CN1[C@@H]2CC[C@H]1CC(NC(=O)n1c(=O)[nH]c3ccccc31)C2 (stereo not given in full)
inactive: outcome [1] | outcome [2] | outcome [3] | outcome [4] | outcome [5] | outcome [6] | Potency [7] | Potency [8] | outcome [9] | Potency [10]

CNC(=O)c1c(I)c(NC(=O)CCCCC(=O)Nc2c(I)c(C(=O)O)c(I)c(C(=O)NC)c2I)c(I)c(C(=O)O)c1I
inactive: outcome [1] | outcome [2] | outcome [3] | outcome [4] | outcome [5] | outcome [6] | Potency [7] | Potency [8] | outcome [9] | Potency [10]

COc1cc(C(=O)N2CCOCC2)cc(OC)c1OC
inactive: outcome [1] | outcome [2] | outcome [3] | outcome [4] | outcome [5] | outcome [6] | Potency [7] | Potency [8] | outcome [9] | Potency [10]

C=C(C)C(=O)OCCCCCCCCCCCCCCCCCC
inactive: outcome [1] | outcome [2] | outcome [3] | outcome [4] | outcome [5] | outcome [6] | activity, negative = cytotoxicity [7] -0.822% [at 19 µM] | activity change, negative = inhibition [8] 0.457% [at 19 µM] | viability change, negative = cytotoxic [9] 1.55% [at 15.8 µM] | activation [10] 0.371% [at 15.8 µM]

CC(C)c1cccc(C(C)C)c1N
inactive: outcome [1] | outcome [2] | outcome [3] | outcome [4] | outcome [5] | outcome [6] | Potency [7] | Potency [8] | outcome [9] | Potency [10]

NCCNC(=O)c1ccc(Cl)cn1
inactive: outcome [1] | outcome [2] | outcome [3] | outcome [4] | outcome [5] | outcome [6] | Potency [7] | Potency [8] | outcome [9] | Potency [10]
